This passage reports outcome results from PubChem BioAssay AID434958 (Southern Research Specialized Biocontainment Screening …, 2010).

SMILES strings stand for the structures. In all, about 1,200 compounds went through this assay and about 400 (33%) were called active. The rule behind the calls is not given here. A selection follows. Measured potencies and affinities stand elsewhere.

The nature of the assay: mammalian cell cytotoxicity, dose response, cytotoxicity control (AID 434958).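 Note: cells exposed to compound for 72 hours before readout.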 As to conditions: cytotoxicity counter-screen; series mostly up to 40 µM.
`O=C(OCC(=O)c1ccc[nH]1)C1=COCCO1`: the compound was classed as inactive.

`COc1ccc(C(=O)n2c(SC)nc3cc4c(cc32)OCCO4)cc1`: the call was inactive.

For the compound `Cc1ccc(OC(=O)COc2ccccc2)c(-n2nc3ccccc3n2)c1`, the call was inactive.

With `N#Cc1c(SCC(=O)O)nc(N2CCCCC2)c2c1CCCC2`, the result was inactive.

For the compound `Cc1cccc(C)c1OCC(=O)NNC(=O)CNC(=O)c1ccc(OC(F)F)cc1`, the compound was classed as inactive.

`CCn1c(SCc2nc(-c3cccs3)no2)nnc1-c1c[nH]c2ccccc12`: the compound was called inactive.

On to `C=C(C)COc1ccc(-c2nc(N)ncc2Oc2ccc(OC)cc2)c(O)c1`, for which the compound was called inactive.

For `COc1cccc(CNC(=O)C(Cc2ccccc2)n2cccc2)c1` (configuration not stated), the outcome was inactive.

`CC(=O)C1=C(C)NC(SCC(=O)c2ccccc2)=C(C#N)C1CC(C)C` (configuration not stated): the outcome was inactive.

With `Nc1nc2ccccc2n1C(=O)c1cccs1`, the compound was classed as inactive.

Regarding `O=C(COc1ccccc1)NNC(=O)c1cc2ccccc2oc1=O`, the compound was classed as inactive.

Take `COCCNC(=O)COc1ccc(Oc2ccccc2)cc1`: the result was inactive.

As to `O=C1Nc2c(ccc(Cl)c2Cl)C(=O)C1(F)c1ccccc1` (configuration not stated), the compound was classed as inactive.

In the case of `CCOC(=O)c1cnn(-c2ncnc3sc4c(c23)CCC4)c1N`, the call was inactive.

Consider `Cc1cc(C(=O)Nc2ccc(Br)cc2F)n(-c2ccccc2)n1`, for which the compound was called inactive.

Consider `Cc1cc(=O)n2c(-c3ccccc3C)n[nH]c2n1`, for which the outcome was inactive.

As for `Cc1ccc(NC(=O)/C=C\C(=O)O)c([N+](=O)[O-])c1`, the call was inactive.

On to `CC(=O)Nc1ccc(S(=O)(=O)Nc2cccc3cccnc23)cc1`, for which the outcome was inactive.

`Cc1ccc(C)c(SCC(=O)OCC(=O)N2CC(C)OC(C)C2)c1` (configuration not stated): the compound was classed as inactive.

As to `COc1ccccc1CNC(=O)COC(=O)C1=COCCO1`, the outcome was inactive.

Take `O=C(CC1SC(=O)NC1=O)Oc1ccc(/C=N/NC(=O)c2ccccc2O)cc1` (configuration not stated): the compound was called inactive.

For the compound `Cc1oc(C(C)(C)C)cc1C(=O)Nc1ccc2c(c1)OCCO2`, the result was inactive.

Regarding `CCOC(=O)c1ccc(NC(=O)Cc2coc3cc4c(cc23)CCC4)cc1`, the call was inactive.

As to `O=C(COC(=O)C1CC1)c1c[nH]c2ccccc12`, the result was inactive.

As for `COc1ccc2[nH]c3c(c2c1)CCN=C3C`, the compound was called inactive.

Consider `C=CCN(C(=O)CN1CCOCC1)c1nc(C)c(-c2ccccc2)s1`, for which the compound was called inactive.

For the compound `N#CCOC(=O)/C=C/c1ccc2c(c1)OCO2`, the result was inactive.

Regarding `CCc1cc2c(-c3ccccc3)cc(=O)oc2cc1OC(C)C(C)=O` (configuration not stated), the compound was classed as inactive.

In the case of `COc1cc(NC(=O)c2cccc(Cl)c2)c(OC)cc1NC(=O)CN1CCCCC1`, the compound was called inactive.

For the compound `COc1ccc(NC(=O)c2cc(Br)ccc2Cl)c(OC)c1`, the compound was classed as inactive.

Consider `Cc1cccc(NC(=S)NC2CC3C=CC2C3)c1` (configuration not stated), for which the call was inactive.

With `CCSc1nnc(NC(=O)Cn2cnc3ccccc3c2=O)s1`, the outcome was inactive.
